The supplement of paper PMC7530171
Counter-ions that a name gives are not always drawn. ± gives the standard deviation.

test system: THP-1; assay: THP-1 cell loss relative to DMSO control; higher = more host cell loss (toxicity); extreme values may be limits of the assay; conditions: 10 µM; 4 days; infection: M. tuberculosis H37Rv
Procedure: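 OICR kinase inhibitor library screened in duplicate at 10 uM against M. tuberculosis-infected THP-1 macrophages, 4 days at 37 C. THP-1 cell loss (cytotoxicity or loss of adherence) was quantified from Hoechst-stained nuclei counts by high-content imaging and normalised to the 1% DMSO control; 100 = complete loss of host cells.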

Row | Structure (SMILES) | THP-1 cell loss [%]
1 | COc1ccc(S(=O)(=O)N(C(C)=O)c2ccccc2/C=C/c2cc[n+]([O-])cc2)cc1 | 51.3 ± 4.4
2 | COc1cc(Oc2ccnc3cc(OC)c(OC)cc23)ccc1NC(=O)NC(C)c1nccs1 (racemic) | 10.7 ± 4.6
3 | Oc1ccc(Nc2nc(-c3ccc(Cl)cc3)cs2)cc1 [2-(p-Hydroxyanilino)-4-(p-chlorophenyl) thiazole] | 100
4 | CC#CC(=O)Nc1ccc2ncnc(Nc3cccc(Br)c3)c2c1 | 89.6 ± 15
5 | O=C1Cc2c([nH]c3ccc(Br)cc23)-c2ccccc2N1 [Kenpaullone] | 100
6 | O=C(NC(NC(=S)Nc1ccc(F)c([N+](=O)[O-])c1)C(Cl)(Cl)Cl)C(c1ccccc1)c1ccccc1 (stereo unspecified) | 100
7 | Nc1ccc(-c2cccc3c(=O)cc(N4CCOCC4)oc23)cc1 | 39.6 ± 3.5
8 | NC(=O)Nc1cc(-c2cccc(F)c2)sc1C(=O)N[C@H]1CCCNC1 [AZD-7762 hydrochloride] | 100
9 | Clc1ccc(Nc2nnc(Cc3ccncc3)c3ccccc23)cc1 [Vatalanib dihydrochloride] | 39.2 ± 3.4
10 | O=C(NOC[C@H](O)CO)c1ccc(F)c(F)c1Nc1ccc(I)cc1F | 100
11 | CS(=O)(=O)c1cccc(CNc2nc(Nc3ccc4c(c3)CCC(=O)N4)ncc2C(F)(F)F)c1 | 56.3 ± 6
12 | C=CCn1c(=O)c2cnc(Nc3ccc(N4CCN(C)CC4)cc3)nc2n1-c1cccc(C(C)(C)O)n1 | 37 ± 4.8
13 | COC(=O)c1ccc2c(c1)NC(=O)/C2=C(\Nc1ccc(N(C)C(=O)CN2CCN(C)CC2)cc1)c1ccccc1 | 10.48 ± 0.013
14 | COc1cc2c(Oc3ccc(NC(=O)C4(C(=O)Nc5ccc(F)cc5)CC4)cc3F)ccnc2cc1OCCCN1CCOCC1 | 100
15 | Cc1cnc(Nc2ccc(OCCN3CCCC3)cc2)nc1Nc1cccc(S(=O)(=O)NC(C)(C)C)c1 | 100
16 | C/C(=N\N=C(N)N)c1ccc(NC(=O)c2cc3cccc([N+](=O)[O-])c3[nH]2)cc1 | 0
17 | CC(=O)Nc1cccc(-n2c(=O)n(C3CC3)c(=O)c3c(Nc4ccc(I)cc4F)n(C)c(=O)c(C)c32)c1 | 100
18 | COc1cc(OC)c(/C=C/S(=O)(=O)Cc2ccc(OC)c(NCC(=O)O)c2)c(OC)c1 | 44.7 ± 2.4

Row | Structure (SMILES) | THP-1 cell loss [%]
19 | Cc1c[nH]c(/C=C2\C(=O)Nc3ccccc32)c1CCC(=O)O | 10.8 ± 15
20 | Cc1cc(I)ccc1Nc1c(C(=O)NOCC2CC2)cc(F)c(F)c1F | 100
21 | CC1(C)CNc2cc(NC(=O)c3cccnc3NCc3ccncc3)ccc21 [Motesanib diphosphate salt] | 4.91 ± 6.9
22 | Nc1cc(C(F)(F)F)c(-c2cc(N3CCOCC3)nc(N3CCOCC3)n2)cn1 | 73.3 ± 38
23 | Cc1cc(Nc2cc(C)c(C#N)c(NC(C)CCCC(C)(C)O)n2)n[nH]1 (stereo unspecified) [TC-A 2317 hydrochloride] | 19.1 ± 1
24 | Cc1[nH]c(/C=C2\C(=O)Nc3ccc(S(=O)(=O)Cc4c(Cl)cccc4Cl)cc32)c(C)c1C(=O)N1CCC[C@@H]1CN1CCCC1 | 19.1 ± 12
25 | CN(C)CCOc1ccc(-c2nc(-c3ccncc3)c(-c3ccc4c(c3)CC/C4=N\O)[nH]2)cc1 | 72.3 ± 11
26 | Cc1cc(Nc2nc(N[C@@H](C)c3ccc(F)cc3)c(C#N)cc2F)n[nH]1 | 39 ± 9.1
27 | CN(c1ccccc1CNc1nc(Nc2ccc3c(c2)CC(=O)N3)ncc1C(F)(F)F)S(C)(=O)=O | 100
28 | CN1CCC(CNc2ccc3ncc(-c4cccc(OC(F)(F)F)c4)n3n2)CC1 | 55.8 ± 30
29 | CN(C)C[C@@H]1CCn2cc(c3ccccc32)C2=C(C(=O)NC2=O)c2cn(c3ccccc23)CCO1 | 100
30 | Nc1ncnc2c1c(I)cn2[C@@H]1O[C@H](CO)[C@@H](O)[C@H]1O [5-Iodotubercidin] | 100
31 | Oc1ccc(Nc2nc(-c3ccc(Cl)cc3)cs2)cc1 | 100
32 | N#CCNC(=O)c1ccc(-c2ccnc(Nc3ccc(N4CCOCC4)cc3)n2)cc1 | 100
33 | CN(C)CC(C)(C)CNc1nn2c(-c3ccccc3)nnc2cc1C1CCC1 | 18.4 ± 1.3
34 | N#CC(c1ccnc(NCCc2cccnc2)n1)c1nc2ccccc2s1 (stereo unspecified) | 100
35 | O=C(NC[C@H](O)CO)c1ccncc1Nc1ccc(I)cc1F | 100
36 | CC#CC(=O)Nc1cc2c(Nc3ccc(F)c(Cl)c3)ncnc2cn1 | 89.9 ± 14
